Compound activity as filed in PubChem.
An excerpt weighted towards active compounds, which were near 1.5% of everything screened.
APEX1 inh: qHTS Assay for Inhibitors of the Human Apurinic/apyrimidinic Endonuclease 1 (APE1). recombinant APE1, TAMRA/BHQ-2 abasic DNA cleavage fluorescence. AID 2517, 2012. Potency, µM (doses to about 65.8 µM), for inactives: top-dose activity change, negative = inhibition, hits mostly inhibitors. DNA repair nuclease/redox regulator APEX1 (Homo sapiens), P27695. 0.35% of 350,000 active;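 further: potency means the concentration at half of the fitted maximal effect; plate controls were vehicle for no effect and reference inhibitor for full effect; nearly all actives have a fitted effect of over 55% in size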
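Kinetic fluorescence read (525 ex/598 em nm, three reads 60 s apart) of AP-site incision; signal = third minus first read. Enzyme 0.75 nM, dual-labelled THF duplex 50 nM, compound preincubation 15 min RT.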
PI5P4K alpha inh: qHTS for Inhibitors of phosphatidylinositol 5-phosphate 4-kinase (PI5P4K) | Phosphatidylinositol 5-phosphate 4-kinase type-2 alpha (Homo sapiens), P48426 | PI5P4Kalpha enzyme, ADP-Glo luminescence, 60 min; active compounds read low | max response, % | 1.2% of 330,000 active | AID 652105, 2013; active means max response of -50% or lower; inconclusive means between -30% and -50%; inactive means -30% or higher; further: value at the top dose of about 77 µM
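Quantitative HTS of the MLSMR library against PI5P4Kalpha with substrate. ATP added last at 5 microM final; room temperature, 60 minutes. Remaining ATP depleted, ADP converted and read as luminescence.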
BLM inh: qHTS Assay for Inhibitors of Bloom's syndrome helicase (BLM) | RecQ-like DNA helicase BLM (Homo sapiens), P54132 | AID 2528, 2010 | recombinant BLM DNA unwinding, fluorescence dequenching | 0.2% of 350,000 active | Potency, µM (doses to about 56.1 µM), inactives show at the top dose activity change, negative = inhibition, actives largely listed as inhibitors;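 further: potency means the concentration at half of the fitted maximal effect; plate controls were vehicle for no effect and no enzyme for full effect; nearly all actives have a fitted effect of over 35% in size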
RECQ1 helicase: qHTS Assay for Inhibitors of RecQ-Like Dna Helicase 1 (RECQ1). Potency, µM (doses to about 57.3 µM), inactives show at the top dose activity, negative = inhibition, hits mostly inhibitors. 0.54% of 240,000 active. ATP-dependent DNA helicase Q1 (Homo sapiens), P46063. RECQ1 DNA unwinding, red fluorescence kinetic read;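 further: potency means the concentration at half of the fitted maximal effect; plate controls were vehicle for no effect and no enzyme for full effect; nearly all actives have a fitted effect of over 30% in size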
Target sequence (P46063 whole entry, looked up): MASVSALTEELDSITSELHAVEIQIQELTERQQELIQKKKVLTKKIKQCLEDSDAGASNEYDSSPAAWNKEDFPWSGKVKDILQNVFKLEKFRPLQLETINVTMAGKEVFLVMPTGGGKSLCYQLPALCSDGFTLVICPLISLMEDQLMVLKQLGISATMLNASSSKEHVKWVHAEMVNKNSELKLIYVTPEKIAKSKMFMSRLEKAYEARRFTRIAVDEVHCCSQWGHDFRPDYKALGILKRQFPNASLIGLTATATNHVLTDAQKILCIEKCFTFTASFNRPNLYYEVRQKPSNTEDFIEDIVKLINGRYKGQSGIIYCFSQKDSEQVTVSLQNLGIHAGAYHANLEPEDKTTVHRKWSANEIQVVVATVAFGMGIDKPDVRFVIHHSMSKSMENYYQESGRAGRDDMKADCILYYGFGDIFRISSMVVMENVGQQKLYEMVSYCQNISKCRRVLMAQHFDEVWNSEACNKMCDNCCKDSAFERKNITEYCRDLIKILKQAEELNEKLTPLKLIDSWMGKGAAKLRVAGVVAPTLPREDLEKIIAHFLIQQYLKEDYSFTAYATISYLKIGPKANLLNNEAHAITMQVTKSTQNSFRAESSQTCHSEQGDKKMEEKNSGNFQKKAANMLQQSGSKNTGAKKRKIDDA
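50 nM RECQ1T1 preincubated 15 min with compound in Tris pH 8.0 buffer with MgCl2, DTT, Tween-20 and 2.5 ug/ml poly(dI-dC); started with 200 nM TAMRA/BHQ-2 forked duplex and 2 mM ATP. Unwinding read as fluorescence (525/598 nm), two reads 2 h apart.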
FEN1 inhibitor: qHTS Assay for the Inhibitors of Human Flap endonuclease 1 (FEN1). P39748. Recombinant FEN1 flap cleavage, fluorescence, 15 min. Potency, µM (doses to about 114 µM), inactives show top-dose activity change, negative = inhibition, usual class: inhibitors. 0.35% of 390,000 active; further: potency means the concentration at half of the fitted maximal effect; nearly all actives have a fitted effect of over 65% in size
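Enzyme 10 nM, 15 min RT preincubation with compound; start with substrate 50 nM final; reads at 0 and 15 min; qHTS titration, four-parameter Hill fit.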
KAT2A inh: qHTS Assay for Inhibitors of GCN5L2; AID 504327, 2011; Potency, µM (series often up to 58.9 µM), for the others: top-dose activity change, negative = inhibition, usual class: inhibitors; 0.21% of 390,000 active; GCN5L2 HAT assay, ThioGlo1 CoA-SH fluorescence; Histone acetyltransferase KAT2A (Homo sapiens), Q92830; further: potency means the concentration at half of the fitted maximal effect
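Free CoA generated was detected with ThioGlo1 (50uM) fluorescence at Ex340nm/Em540nm, read immediately and after 20 min at room temperature. Enzyme, 20 nM in HEPES pH 7.5 buffer, saw compounds 15 min before adding 75uM H3(1-25) peptide and 70uM acetyl-CoA.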
The depositor's hits bear a star. Unless noted, the call rests on the fitted dose curve; in most records, active means well fitted curve in the direction sought with a large enough effect; inconclusive means small, poorly fitted or top-dose-only effect, or another doubt; inactive means no such curve, though single readings can be large; an effect the other way counts as inactive or inconclusive. Unless noted, on the % scale 0 is the no-effect control and ±100 the full control effect.

`O=Cc1ccc(O)cc1` gave FEN1 inhibitor -2.6%.
Screening Cn1c(N=Nc2ccc(N3CCOCC3)cc2)[n+](C)c2ccccc21 returned APEX1 inh -6.2%, PI5P4K alpha inh inconclusive, BLM inh 0.4%, RECQ1 helicase inactive, FEN1 inhibitor 56.2µM* and KAT2A inh 0.8%.
For Cn1c(=O)[nH]c(NCCc2ccc(O)cc2)c([N+](=O)[O-])c1=O the results were PI5P4K alpha inh -71.4* and FEN1 inhibitor 3.6%.
For COC(=O)c1sc(-c2cccs2)cc1NC(=O)/C=C/C(=O)O the results were APEX1 inh -3.2%, PI5P4K alpha inh -14.7, BLM inh 15.8µM*, RECQ1 helicase -6.6%, FEN1 inhibitor -12.9% and KAT2A inh -12.7%.
`NC(=O)c1oc2ccccc2c1NC(=O)c1ccc(F)cc1` gave APEX1 inh -1.9%, PI5P4K alpha inh 3.8, BLM inh -1.2%, RECQ1 helicase -2.7%, FEN1 inhibitor -5.5% and KAT2A inh -3.8%.
`Cc1cc[n+](CCC2CCCCC2)c2ccccc12` gave FEN1 inhibitor 2.6%.
For O=C(N/N=C/c1cn(-c2cccs2)nc1-c1ccccc1)c1ccccc1O the results were APEX1 inh 2.0%, PI5P4K alpha inh -1.2, BLM inh 20µM*, RECQ1 helicase -1.5%, FEN1 inhibitor -7.0% and KAT2A inh -29.0%.
O=C(C[n+]1cccc(Br)c1)c1ccc2ccccc2c1 was read as FEN1 inhibitor -15.1%.
SCc1nc2ccccc2[nH]1 was read as FEN1 inhibitor -12.0%.
Screening O=C1CCC[C@@H]2C[C@@]3(C[C@@H]4CCN1[C@H]24)Nc1cc([N+](=O)[O-])ccc1NC3=NCc1ccccc1 returned FEN1 inhibitor -19.2%.
COc1cc(/C=C2/C(=N)N3C(=NC2=O)SN=C3S(=O)(=O)C(C)C)ccc1OC(=O)c1ccco1 was read as APEX1 inh 24.8%, PI5P4K alpha inh -75.2*, BLM inh -4.1%, FEN1 inhibitor -1.1% and KAT2A inh -19.6%.
Screening Cc1ccc(NC(=O)N/C=C/c2ccco2)cc1C returned APEX1 inh -6.8%, PI5P4K alpha inh -57.5*, BLM inh -8.8%, RECQ1 helicase inconclusive, FEN1 inhibitor -3.4% and KAT2A inh 8.9%.
Screening CNC(=S)N/N=C/c1ccc(-c2cccc(C(=O)O)c2)o1 returned APEX1 inh 1.0%, PI5P4K alpha inh inconclusive, BLM inh -2.7%, RECQ1 helicase -0.7%, FEN1 inhibitor 0.3% and KAT2A inh -4.4%.
`CC1=C(C(=O)OCc2ccccc2)C(c2ccccc2OS(=O)(=O)c2ccccc2[N+](=O)[O-])NC(=O)N1CCCC(=O)O` (stereo not drawn) gave PI5P4K alpha inh -98.6* and FEN1 inhibitor 4.9%.
Screening COC(=O)C1=C(C)N(CCCC(=O)O)C(=O)NC1c1ccccc1OS(=O)(=O)c1ccc([N+](=O)[O-])cc1 (stereo not drawn) returned PI5P4K alpha inh -105.2* and FEN1 inhibitor 0.4%.
`Cc1cc(C)c(S(=O)(=O)/N=C2\C=C(NS(=O)(=O)c3ccccc3)C(=O)c3ccccc32)c(C)c1` gave APEX1 inh -20.1%, PI5P4K alpha inh -22.5, BLM inh -11.8%, FEN1 inhibitor 3.9% and KAT2A inh -13.0%.
For CN(C)C1C(=O)C(C(N)=O)=C(O)[C@@]2(O)C(=O)C3=C(O)c4c(O)ccc(Cl)c4C(O)[C@H]3C[C@@H]12 (stereo partly drawn) the results were APEX1 inh 8.6%, BLM inh -12.9%, RECQ1 helicase 14.0% and KAT2A inh 7.7%.
Screening COc1ccccc1CNC(=O)CSc1ccsc1[N+](=O)[O-] returned APEX1 inh -7.6%, PI5P4K alpha inh inconclusive, BLM inh -19.7%, RECQ1 helicase -14.9%, FEN1 inhibitor 37.9% and KAT2A inh -4.5%.
